Here are results for nine compounds from PubChem BioAssay.

Activity calls are given as the source filed them.

Assay [1] relates to Wnt5a (protein binding on small-molecule microarray). As to the kind of experiment: small molecules binding Wnt5a protein – biophysical, small-molecule microarray, 635/667 nm fluorescence, primary screen (AID 1142).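 Also: fluorescence read at 667 nm with signal to noise per printed feature.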 Particulars: 635 nm fluorescence, higher = more signal.
A short description of assay [2]: ATP-based viability of Huh7 replicon cells – cell-based, CellTiter-Glo luminescence, basal, 48 h, cytotoxicity control for HCV replication inhibitor project, primary screen (AID 1143).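 Also: Huh7 hepatoma cells carrying a hepatitis C replication reporter with no stimulus; test concentration not given here.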 Particulars: higher = more signal, called active from +8 up or from −8 down.
The nature of assay [3]: basal CRE-LacZ reporter activity in PC12 – cell-based, unstimulated, primary screen (AID 1145). Particulars: no forskolin, luminescence, 4.5 h, higher = more signal, called active from +8 up or from −8 down.
The nature of assay [4]: forskolin-driven CRE-LacZ activity in PC12 – cell-based, CRE-LacZ reporter, forskolin-stimulated, primary screen (AID 1146).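 Also: PC12 cells with 6xCRE LacZ reporter stimulated by forskolin 10 µM; beta-galactosidase reporter signal reflecting CREB driven transcription.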 Particulars: luminescence, 4.5 h, higher = more signal, called active from +8 up or from −8 down.
Assay [5] has as its target Streptavidin (Streptomyces avidinii) (UniProt P22629). Description: compounds binding control protein streptavidin – biophysical, small-molecule microarray, 635/667 nm fluorescence, artefact control for SMM compound annotation, primary screen (AID 1147).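 Also: signal reflects streptavidin binding to arrayed compounds as a control protein.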 Particulars: higher = more signal.
Assay [6] in a line: probe aInhba binding on compound microarray – biochemical, small-molecule microarray, 635/667 nm fluorescence, primary screen (AID 1148).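 Also: score merges 667nm spot fluorescence with signal-to-noise for antibody binding to printed compounds.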 Particulars: higher = more signal.
Assay [7] has as its target Torsin-1A (Homo sapiens) (UniProt O14656). Description: TOR1A wild-type binding on microarray – cell lysate, small-molecule microarray, lysate, 635/667 nm, primary screen (AID 1149). Particulars: COS7 hTOR1A-WT lysate, 635 nm fluorescence, higher = more signal.
Assay [8] shares this target. Description: torsin A mutant lysate binding on microarrays – cell lysate, small-molecule microarray, COS7 lysate, 635/667 nm fluorescence, primary screen (AID 1150).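 Also: score pools 667 nm emission and signal to noise measuring lysate protein binding.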 Particulars: COS7 hTOR1A mutant lysate, 635 nm fluorescence, higher = more signal.
Assay [9] deals with Sonic hedgehog protein (Shh). Description: Sonic hedgehog microarray binding compounds – biochemical, small-molecule microarray, 635/667 nm fluorescence, primary screen (AID 1151).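 Also: Shh protein binding to compounds spotted on small-molecule microarray slides; score combines spot fluorescence intensity with signal-to-noise across triplicate slides.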 Particulars: 635 nm fluorescence, higher = more signal.
A short description of assay [10]: optical density shifts of acrAB sulA E. coli – strain DRC41, OD650, 48 h, E. coli filamentation inducer project, primary screen (AID 1152).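 Also: E. coli MC1000 strain DRC41 lacking acrAB efflux pump and sulA.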 Particulars: higher = more signal, called active from +8 up or from −8 down.
Assay [11] can be described thus: probe aLefty1 binding on compound microarray – biochemical, small-molecule microarray, 635/667 nm fluorescence, primary screen (AID 1153).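 Also: score merges spot fluorescence with signal-to-noise ratio from the scanned slide images.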 Particulars: higher = more signal.
The nature of assay [12]: plasmodial surface anion channel blockers, osmotic lysis – cell-based, P. falciparum Indochina, OD700, 1 h, primary screen (AID 1154). Particulars: P. falciparum Indochina infected RBC osmotic lysis, higher = more signal, called active from +8 up or from −8 down.
Assay [13] is described as follows: plasmodial surface anion channel blockers, osmotic lysis – cell-based, P. falciparum Indochina, OD700, 2 h, primary screen (AID 1155).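 Also: lysis reports solute entry through the parasite surface anion channel PSAC.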 Particulars: P. falciparum Indochina infected erythrocytes, higher = more signal, called active from +8 up or from −8 down.
Assay [14] is described as follows: changes in parasitized red cell lysis, either direction – P. falciparum Indochina, OD700, 3 h, PSAC antagonist project, primary screen (AID 1156). Particulars: P. falciparum-infected erythrocytes, osmotic lysis, higher = more signal, called active from +8 up or from −8 down.
A short description of assay [15]: plasmodial surface anion channel blockers, osmotic lysis – cell-based, P. falciparum Indochina, OD700, 18 h, primary screen (AID 1157). Particulars: P. falciparum Indochina infected erythrocytes, osmotic lysis OD700, 18 h; higher = more signal, called active from +8 up or from −8 down.
Assay [16] is described as follows: S6 kinase pathway phospho-S6 level changes – cell-based, A549, cytoblot, luminescence, serum-stimulated, primary screen (AID 1158).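 Also: serum-stimulated A549 lung adenocarcinoma cells; signal is phosphorylated S6 detected by cytoblot immunostaining with HRP secondary.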 Particulars: 5 h, higher = more signal.
Assay [17] addresses NADPH oxidase 2 (Homo sapiens) (UniProt P04839). Description: compounds shifting NOX2 Amplex Red fluorescence – cell-based, HEK293-NOX2, PMA-stimulated, NOX inhibitor project, primary screen (AID 1159). Also: test concentration not given here. Particulars: 45 min, higher = more signal, called active from +8 up or from −8 down.
Assay [18] has as its target NADPH oxidase 4 (Homo sapiens) (UniProt Q9NPH5). Description: compounds shifting NOX4 Amplex Red fluorescence – cell-based, HEK293-NOX4, tetracycline-induced, NOX inhibitor project, primary screen (AID 1160). Particulars: HEK293-NOX4, Amplex Red H2O2 fluorescence, 45 min; higher = more signal, called active from +8 up or from −8 down.
Assay [19] has as its target NADPH oxidase 5 (Homo sapiens) (UniProt Q96PH1). Description: compounds shifting NOX5 Amplex Red fluorescence – cell-based, HEK293-NOX5, NOX inhibitor project, primary screen (AID 1161). Particulars: HEK293-NOX5, ionomycin, 45 min, higher = more signal.

Chain of Streptavidin (Streptomyces avidinii) (P22629 whole entry, looked up): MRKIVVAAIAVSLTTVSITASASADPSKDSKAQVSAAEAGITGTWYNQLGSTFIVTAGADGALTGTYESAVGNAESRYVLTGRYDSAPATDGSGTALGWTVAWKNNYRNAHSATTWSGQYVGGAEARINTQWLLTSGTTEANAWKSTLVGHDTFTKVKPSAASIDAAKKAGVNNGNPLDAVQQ
Chain of Torsin-1A (Homo sapiens) (O14656 whole entry, looked up): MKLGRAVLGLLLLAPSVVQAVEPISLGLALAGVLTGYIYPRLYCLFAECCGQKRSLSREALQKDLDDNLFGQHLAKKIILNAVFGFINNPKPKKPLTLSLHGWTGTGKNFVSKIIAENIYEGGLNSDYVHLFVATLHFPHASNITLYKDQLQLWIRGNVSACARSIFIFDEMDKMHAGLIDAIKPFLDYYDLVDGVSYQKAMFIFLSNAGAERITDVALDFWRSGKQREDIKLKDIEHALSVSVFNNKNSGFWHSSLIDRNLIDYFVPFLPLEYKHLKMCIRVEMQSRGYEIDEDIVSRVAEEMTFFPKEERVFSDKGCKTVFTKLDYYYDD
Chain of NADPH oxidase 4 (Homo sapiens) (Q9NPH5 whole entry, looked up): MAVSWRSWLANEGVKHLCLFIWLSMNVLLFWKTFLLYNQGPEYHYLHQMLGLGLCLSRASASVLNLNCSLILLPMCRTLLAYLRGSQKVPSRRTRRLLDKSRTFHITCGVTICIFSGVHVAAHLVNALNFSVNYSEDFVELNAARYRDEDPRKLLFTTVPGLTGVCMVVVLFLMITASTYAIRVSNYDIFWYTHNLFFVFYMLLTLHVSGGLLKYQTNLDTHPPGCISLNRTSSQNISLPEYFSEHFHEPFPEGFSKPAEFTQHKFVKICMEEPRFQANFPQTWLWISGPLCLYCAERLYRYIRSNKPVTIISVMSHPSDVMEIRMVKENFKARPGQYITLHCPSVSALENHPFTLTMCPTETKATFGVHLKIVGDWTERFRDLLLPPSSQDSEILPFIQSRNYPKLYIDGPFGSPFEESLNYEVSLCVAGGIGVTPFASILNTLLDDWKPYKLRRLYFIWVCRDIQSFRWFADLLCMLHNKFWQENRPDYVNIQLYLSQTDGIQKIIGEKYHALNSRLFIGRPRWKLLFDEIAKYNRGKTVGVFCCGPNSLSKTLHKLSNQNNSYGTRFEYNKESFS
Chain of NADPH oxidase 5 (Homo sapiens) (Q96PH1 whole entry, looked up): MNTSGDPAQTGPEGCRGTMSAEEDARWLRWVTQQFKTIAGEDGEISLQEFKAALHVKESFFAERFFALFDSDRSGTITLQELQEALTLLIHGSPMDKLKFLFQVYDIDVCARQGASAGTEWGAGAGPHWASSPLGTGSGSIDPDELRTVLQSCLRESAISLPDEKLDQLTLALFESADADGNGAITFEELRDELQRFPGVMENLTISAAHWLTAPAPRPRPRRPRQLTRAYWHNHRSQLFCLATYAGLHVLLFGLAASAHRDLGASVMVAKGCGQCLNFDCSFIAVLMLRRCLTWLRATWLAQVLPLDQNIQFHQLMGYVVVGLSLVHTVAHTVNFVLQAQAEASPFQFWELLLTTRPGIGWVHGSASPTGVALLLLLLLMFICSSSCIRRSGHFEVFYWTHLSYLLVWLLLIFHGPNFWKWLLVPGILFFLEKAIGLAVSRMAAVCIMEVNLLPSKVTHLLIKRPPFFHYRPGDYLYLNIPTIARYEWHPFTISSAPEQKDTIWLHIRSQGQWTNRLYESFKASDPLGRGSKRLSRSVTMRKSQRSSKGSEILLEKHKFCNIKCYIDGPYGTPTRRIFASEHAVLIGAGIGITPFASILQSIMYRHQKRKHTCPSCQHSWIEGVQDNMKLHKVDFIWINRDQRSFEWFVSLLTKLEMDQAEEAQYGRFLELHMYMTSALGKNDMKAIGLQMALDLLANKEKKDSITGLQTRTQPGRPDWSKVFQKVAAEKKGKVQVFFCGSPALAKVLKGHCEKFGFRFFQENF
Chain of NADPH oxidase 2 (Homo sapiens) (P04839 whole entry, looked up): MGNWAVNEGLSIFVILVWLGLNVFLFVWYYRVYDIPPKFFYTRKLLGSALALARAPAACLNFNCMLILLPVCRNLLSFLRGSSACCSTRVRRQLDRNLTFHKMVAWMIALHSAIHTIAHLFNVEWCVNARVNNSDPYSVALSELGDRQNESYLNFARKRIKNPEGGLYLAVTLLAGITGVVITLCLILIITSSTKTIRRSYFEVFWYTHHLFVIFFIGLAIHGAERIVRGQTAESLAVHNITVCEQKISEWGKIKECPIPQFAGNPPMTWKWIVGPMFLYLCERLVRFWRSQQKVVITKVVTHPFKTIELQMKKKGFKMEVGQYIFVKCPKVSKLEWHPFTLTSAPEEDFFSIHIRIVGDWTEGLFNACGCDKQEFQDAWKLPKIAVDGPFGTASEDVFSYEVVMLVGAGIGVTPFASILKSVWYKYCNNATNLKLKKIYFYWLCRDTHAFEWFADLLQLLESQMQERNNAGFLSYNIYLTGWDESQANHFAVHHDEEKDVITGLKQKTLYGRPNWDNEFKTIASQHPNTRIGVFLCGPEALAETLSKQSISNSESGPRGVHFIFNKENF

`C[C@@H]1CC[C@H]2C(=O)N3CCC[C@H]3C(=O)N2[C@H]1c1ccc(Br)cc1`: the composite z-score in assay [1] was 0.12; in assay [5] it was 1.98; in assay [6] it was -0.0986; in assay [7] it was 0.529; in [8] it was 0.492; in assay [9], -0.0312. Besides, in [11], the composite z-score is -0.218. Also, the z-score in assay [2] was -0.184 (inactive); in [3], 1.1 (inactive); in assay [4], -0.0739 (inactive); in assay [10], 1.29 (inactive); in assay [12], 0.338 (inactive); in assay [13], -0.0391 (inactive). Also, the z-score in [14] is 0.363 (inactive); in assay [15] it was 0.444 (inactive); in assay [16], 0.349; in [17], 0.607 (inactive); in assay [18] it was 0.296 (inactive); in [19], 0.764.
Turning to `CC(C)[Si]1(C(C)C)O[C@@H](c2ccccc2)c2cc(C3CC3)nc(-c3ccc(Oc4ccccc4)cc3)c21`, the composite z-score is -0.217 in [1]; -0.646 in assay [5]; -0.0082 in [6]; -0.617 in [7]; -0.0373 in assay [8]; -0.239 in [9]. Also, the composite z-score in [11] was -0.0011. Besides, the z-score in assay [2] was -0.313 (inactive); in assay [3], 0.0176 (inactive); in [4], -0.59 (inactive); in assay [10], 2.17 (inactive); in [12] it was 0.835 (inactive); in assay [13] it was -0.0994 (inactive). Further, the z-score in assay [14] is 1.08 (inactive); in assay [15], -0.812 (inactive); in assay [16], -0.164; in assay [17] it was 1.06 (inactive); in assay [18] it was 0.86 (inactive); in assay [19] it was 0.456.
As to `CCOC(=O)[C@H]1C/C=C/C[C@H](C(=O)OCC)C(=O)O[C@H]2[C@@H](OC)O[C@H](CO)[C@@H](OC(=O)Nc3ccc(Br)cc3)[C@@H]2OC1=O`, the composite z-score in assay [1] was 0.172; in assay [5] it was 0.521; in assay [6], -0.121; in assay [7], 0.164; in [8], -0.2; in assay [9], 0.69. This compound also showed a composite z-score in assay [11] of 0.0606. The z-score in [2] is -6.64 (inactive); in assay [3], -0.614 (inactive); in assay [4], -1.23 (inactive); in assay [10], 2.32 (inactive); in assay [12], 5.41 (inactive); in assay [13], 1.8 (inactive). Moreover, the z-score is -3.28 (inactive) in assay [14]; 0.412 (inactive) in assay [15]; 1.5 in assay [16]; -0.611 (inactive) in assay [17]; -0.759 (inactive) in [18]; 1.63 in assay [19].
In the case of `CCCNC(=O)[C@@H]1c2ccccc2C(=O)N(Cc2cc(F)cc(C(F)(F)F)c2)[C@H]1c1ccc(CO)cc1`, the composite z-score was found to be 0.411 in assay [1]; 0.568 in assay [5]; 0.157 in assay [6]; 0.528 in [7]; 0.457 in assay [8]; 1.93 in assay [9]. The composite z-score in [11] came out at 0.251. The z-score in assay [2] is -2.08 (inactive); in assay [3], -0.529 (inactive); in assay [4], -1.53 (inactive); in [10] it was 1.86 (inactive); in assay [12] it was 2.1 (inactive); in assay [13] it was -0.314 (inactive). The z-score in assay [14] was 0.064 (inactive); in [15] it was -0.73 (inactive); in [16], 1.74; in assay [17], 1.2 (inactive); in assay [18], 0.609 (inactive); in [19], 0.676.
Regarding `O=C(CS)NCCCCCNC(=O)[C@H]1C[C@H]2C(=O)N3CCC[C@H]3C(=O)N2[C@H]1c1ccc(O)cc1`, the composite z-score in assay [1] was 0.143; in assay [5] it was -1.13; in assay [6], -0.024; in assay [7], -0.159; in assay [8] it was 0.0883; in assay [9] it was 1.63. This compound yielded a composite z-score in [11] of 0.357. The z-score in assay [2] is -0.564 (inactive); in assay [3], -0.528 (inactive); in [4] it was -1.59 (inactive); in assay [10], 1.65 (inactive); in assay [12], 2.68 (inactive); in assay [13], -0.856 (inactive). Also, the z-score in assay [14] is -2.55 (inactive); in assay [15], -1.63 (inactive); in assay [16], 1.24; in assay [17] it was 0.274 (inactive); in assay [18] it was 0.00663 (inactive); in assay [19], 0.214.
With `COc1cccc([C@@H]2[C@@H](C)CC[C@H]3C(=O)N4[C@H](c5cccc(OC)c5)[C@@H](C)CC[C@H]4C(=O)N23)c1`, the composite z-score came out at 0.0508 in [1]; 0.258 in assay [5]; 0.054 in assay [6]; 0.504 in assay [7]; 0.824 in assay [8]; 0.944 in assay [9]. In addition, the composite z-score in assay [11] was -0.234. For the same compound, the z-score is -1.88 (inactive) in [2]; 1.38 (inactive) in assay [3]; -1.18 (inactive) in [4]; -0.0799 (inactive) in [10]; -0.0074 (inactive) in assay [12]; -0.69 (inactive) in assay [13]. Besides, the z-score in assay [14] was -1.21 (inactive); in [15], -0.987 (inactive); in [16], 3.15; in assay [17], 0.181 (inactive); in assay [18], 0.349 (inactive); in assay [19], 0.796.
Turning to `COCCOC(=O)N1C(=O)[C@@]2(c3cc(C#CCCO)ccc31)[C@H](C(=O)N1CCCCCCC1)[C@H]1C(=O)O[C@H](c3ccccc3)[C@H](c3ccccc3)N1[C@@H]2c1ccc(O)cc1`, the composite z-score came to 0.138 in [1]; 1 in assay [5]; 0.74 in [6]; 0.678 in [7]; 0.922 in assay [8]; 1.06 in assay [9]. Moreover, the composite z-score in assay [11] worked out at 1.6. Also, the z-score in assay [2] is -4.07 (inactive); in assay [3], -0.815 (inactive); in assay [4] it was -1.28 (inactive); in assay [10], 3.86 (inactive); in assay [12], 1.06 (inactive); in [13] it was -0.755 (inactive). For the same compound, the z-score in [14] was -0.0793 (inactive); in assay [15], -1.32 (inactive); in [16], 5.3; in assay [17], 1.7 (inactive); in assay [18] it was 0.807 (inactive); in assay [19], 1.67.
Regarding `CO[C@H]1COC(=O)[C@@H](C)COC(=O)[C@H](Cc2ccccc2)NC(=O)CC=C[C@H]1C`, the composite z-score is -0.0116 in assay [1]; -0.666 in [5]; -0.0889 in assay [6]; 0.268 in assay [7]; 0.0916 in assay [8]; 1.85 in assay [9]. Further, the composite z-score in assay [11] is -0.363. Also, the z-score in assay [2] was -0.317 (inactive); in assay [3], 0.432 (inactive); in assay [4], -0.968 (inactive); in [10], -0.507 (inactive); in [12] it was -0.318 (inactive); in [13], -1.31 (inactive). Besides, the z-score in assay [14] is -0.116 (inactive); in assay [15], -2.15 (inactive); in assay [16] it was 0.627; in assay [17], 0.714 (inactive); in assay [18], 0.791 (inactive); in assay [19], 0.299.
On to `COc1ccc([Si](C)(C)[C@H]2[C@H](CCO)O[C@@]3(C(=O)N(Cc4ccc(N5CCCCC5=O)cc4)c4ccccc43)[C@@H]2C)cc1`, for which the composite z-score was -0.0939 in assay [1]; -0.0077 in assay [5]; -0.128 in assay [6]; 0.446 in assay [7]; 0.62 in [8]; 1.58 in [9]. For the same compound, the composite z-score in assay [11] turned out to be 0.0361. Further, the z-score in assay [2] was -3.56 (inactive); in assay [3], 1.98 (inactive); in assay [4], -2.57 (inactive); in assay [10], 0.178 (inactive); in assay [12], 29.4 (active); in assay [13], 25.6 (active). In addition, the z-score in assay [14] is -0.512 (inactive); in [15], 2.98 (inactive); in assay [16] it was 1.26; in assay [17] it was 1.11 (inactive); in [18] it was 0.347 (inactive); in assay [19], 1.5.
